# High-throughput results from PubChem BioAssay.
# Sampled rows, rich in hits. Any-hit rate of the full collection: about 3.1%.
# SUMO Mot1 rescue: SUMOylation pathway inhibition by Mot1-301 growth rescue; AID 2716; 1% of 320,000 active; S. cerevisiae Mot1-301 growth rescue, ATP luminescence, 38.5C; percent above DMSO median, 100 means doubled; growth rescue, % at 18.8 µM;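 active means every valid replicate shows activation above 250% relative to neutral control wells; inactive means the rest, any valid replicate at or below 250%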;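 further: OY570 slx delta 5 strain wells were the positive control but not used for scaling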
# Calb FLC: affects C. albicans growth with fluconazole. C. albicans CaCi-2 (fluconazole-resistant clinical isolate) + fluconazole, Alamar Blue growth, 48 h. growth inhibition, % (no concentration beside the values). 0.57% of 300,000 active. AID 1979;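 active means growth inhibition above about 58% in most replicates, limit read from the data, passing the limit was not always enough; inconclusive means exactly half the replicates above a set limit; inactive means most replicates below a set limit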;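 further: all wells also contain fluconazole at 8 µg/ml as a sub-toxic cotreatment; 0% = median of DMSO wells and 100% = median of geldanamycin control wells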
# FAS-TE inh: blocks the thioesterase domain of human fatty acid synthase. AID 602261. recombinant FAS-TE, OMFH fluorogenic substrate, fluorescence endpoint. inhibition, % at 15 µM. 0.67% of 360,000 active;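 active means compounds whose normalised, plate-corrected inhibition of enzyme fluorescence in the single-dose primary screen is 50% or more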;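 further: 0% = DMSO with enzyme and 100% = substrate without enzyme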
# NadD block: inhibitors of Staphylococcus aureus NadD; 0.78% of 360,000 active; purified NadD enzyme, colorimetric absorbance read-out; inhibition, % at 20 µM; in the data active means inhibition above about 26%
# ATG4B inhibitor: blocks human ATG4B protease cleavage of LC3 substrate | 0.51% of 340,000 active | Q9Y4P1 | AID 504462 | inhibition, % at 8.33 µM | ATG4B cleavage of LC3-PLA2, NBD-HPC fluorescence, 1 h; in the data active means inhibition above about 40%
# Target sequence (Q9Y4P1 whole entry, looked up): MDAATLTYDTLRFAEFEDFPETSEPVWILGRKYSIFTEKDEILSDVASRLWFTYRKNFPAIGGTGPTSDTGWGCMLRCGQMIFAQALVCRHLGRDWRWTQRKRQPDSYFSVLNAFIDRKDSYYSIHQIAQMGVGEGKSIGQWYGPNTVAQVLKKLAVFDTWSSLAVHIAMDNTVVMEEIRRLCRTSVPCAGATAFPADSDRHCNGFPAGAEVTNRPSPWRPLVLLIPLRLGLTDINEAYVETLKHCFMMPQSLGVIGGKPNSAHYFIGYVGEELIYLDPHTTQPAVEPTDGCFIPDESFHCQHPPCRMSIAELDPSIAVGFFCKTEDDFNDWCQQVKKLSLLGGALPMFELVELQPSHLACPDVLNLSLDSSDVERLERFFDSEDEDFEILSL
# Starred values were filed as active, the others as inactive; u = inconclusive; x = not tested or not shown; + = active, no number.
SMILES,SUMO Mot1 rescue,Calb FLC,FAS-TE inh,NadD block,ATG4B inhibitor
O=C(Nc1cc(Br)c(O)c(Br)c1)c1cccc(NC(=O)c2ccco2)c1,-12,7,-1,-1,-10
COc1cccc(C(=O)Nc2cccc(-c3nnc(-c4ccco4)o3)c2)c1,9,55,14,-12,-16
O=C(N/N=C\c1ccc([N+](=O)[O-])s1)c1cncc(Br)c1,x,108*,-3,1,-11
COc1ccc(CCNC(=O)c2cc([N+](=O)[O-])ccc2N2CCOCC2)cc1,20,15,25,-1,0
O=S(=O)(NC1CCCCC1)c1ccc(-c2csnn2)s1,297*,-1,6,-8,-13
CCOC(=O)c1ccc(S(=O)(=O)N2CCN(C3CC(=O)N(c4ccccc4C(F)(F)F)C3=O)CC2)cc1 (configuration not stated),x,x,19,10,-6
Cc1cc2cc(C)c3nnc(SCC(=O)NCc4ccc5c(c4)OCO5)n3c2cc1C,-11,-20,12,1,-5
CC(C)(C)S(=O)(=O)N1Cc2cc(=O)n(Cc3ccccc3)c(CCO)c2[C@H]1CCO,x,x,-9,2,-7
CCOC(=O)C1CCN(CC(C)(C)NS(=O)(=O)c2ccc(Cl)cc2)CC1,338*,-3,2,7,1
CCCCn1nc(C(=O)NCC2COc3ccccc3O2)c2ccccc2c1=O (configuration not stated),4,x,35,-1,18
O=C(c1ccc2ccccc2c1)N1CCN(c2ccc(C(F)(F)F)cn2)CC1,316*,4,14,-6,-3
O=C(CSc1nc2nn(-c3ccccc3)c(=O)c-2c2n1CCCCC2)Nc1ccc(F)c(F)c1,5,x,40,39*,-3
COc1ccc(-c2nc(CN3CCN(c4cc(C)nc(C)c4)CC3)c(C)o2)c2ccccc12,14,84*,-15,-1,23
Cc1ccccc1-n1nc2c(c1NC(=O)CC(C)C)CS(=O)C2 (configuration not stated),244,1,-3,3,-7
CN(Cc1nccn1C)C(=O)C1CCC(=O)N(CCc2ccc(Cl)cc2)C1 (configuration not stated),157,1,-3,-2,24
Brc1ccc(N/N=C(/N=Nc2nn[nH]n2)c2ccccc2)cc1,-11,124*,40,15,37
Cc1cc(NC(=O)CN(C)C)c([N+](=O)[O-])cc1C,35,-3,-2,-3,-2
CC(=O)Nc1ccc(NCCc2ccco2)cc1,x,x,-13,-3,x
Cc1cccc(Cc2cnc(NC(=O)CN3C(=O)/C(=C/c4ccccc4)SC3=S)s2)c1,-5,11,11,31*,2
CC(C)C1CC(C(=O)Nc2ccccc2)C(=O)O1 (configuration not stated),310,-5,-5,4,1
CN(C)c1ccc(Cc2cc3c(O)ccc(O)c3cc(Cc3ccc(N(C)C)cc3)c2=O)cc1,x,x,9,68*,31
O=C(c1ccccc1)c1ccc(O)cc1O,-13,10,-82,0,-23
Cc1ccc(-n2c(C)nnc2SCC(=O)N(C)c2c(N)n(Cc3ccccc3)c(=O)[nH]c2=O)cc1,19,x,-6,4,4
O=S(=O)(/C=C/c1ccccc1)NC1CCCCCCC1,328*,-15,18,-5,13
COc1ccc(C(O)(C(=O)NNc2ccc(C)cc2)c2cccs2)cc1 (configuration not stated),142,110*,-1,3,-1
SMILES,SUMO Mot1 rescue,Calb FLC,FAS-TE inh,NadD block,ATG4B inhibitor
CC(C)Cc1nnc(NC(=O)c2ccc(N3CCCC3=O)cc2)s1,285*,x,-7,-6,-3
Cc1occc1-c1nnc(SCC(=O)N2CCCC(C)C2)o1 (configuration not stated),x,x,-3,0,-6
CCCc1cc(=O)n2nc(N3CCC(C(=O)NCc4ccc(C)o4)CC3)sc2n1,x,9,-6,0,3
CC(C)CC(=O)Nc1ccc2c3c(cccc13)CC2,389*,0,-11,2,1
O=C(O)Cn1cc(/C=N/NC(=O)c2cc3cc(Br)ccc3o2)c2ccccc21,+,16,3,-3,-3
COc1ccc(C(=O)CC(=O)C(=O)Nc2cc(C)ccc2C)cc1,-25,-1,-3,-4,-13
Brc1ccc(/C=C/C=N/Nc2nc3ccccc3s2)cc1,2,99*,5,16,9
CCOC(=O)c1cc(CC)sc1NC(=O)c1ccc([N+](=O)[O-])c(N2CCOCC2)c1,371*,9,-6,-5,0
Cc1ccc(/C=C2\SC(=S)N(CCC(=O)NNC(=O)c3ccc(O)cc3)C2=O)cc1,1,x,7,45*,-3
Cc1nc([N+](=O)[O-])c(Br)n1Cc1ccc(Cl)c(Cl)c1,x,-5,8,-2,-4
COc1ccc(CN2CCN(c3ncccn3)CC2)c(OC)c1,-1,-27,-8,1,0
C[C@H](NS(=O)(=O)c1ccc2c(c1)OCCCO2)C(=O)N1CCN(Cc2ccc(C#N)cc2)CC1,0,x,-5,-1,-1
CON(C)S(=O)(=O)NC(=O)C1=C(N2CCCC2)COC1=O,10,x,-8,-2,-7
COc1cccc(C2CC(c3ccc(NS(C)(=O)=O)cc3)=NN2C(=O)c2ccccc2)c1OC (configuration not stated),2,103*,13,3,-17
CC1CCc2c(sc(NC(=O)c3ccccc3C(=O)O)c2C#N)C1 (configuration not stated),84,0,-8,-7,4
Cc1cccc2cc(CNCC3CCCO3)c(Cl)nc12 (configuration not stated),7,99*,-6,-5,-5
CC(=O)NC(c1ccc2ccccc2c1)c1ccc2cccnc2c1O (configuration not stated),-6,-4,5,11,3
C[n+]1c2n(c3ccccc31)N=C(c1ccc(-c3ccccc3)cc1)CS2,7,103*,-12,9,-4
CCOC(=O)Cc1csc(NC(=O)c2ccc(S(=O)(=O)N3CCOCC3)cc2)n1,-1,u,-1,-3,8
CCCCC(=O)NC(c1ccc(Cl)cc1)c1ccc2cccnc2c1O (configuration not stated),-18,97*,10,4,7
O=C(NC1CC1)c1cc(=S)[nH]c2ccccc12,-7,x,-6,1,-10
O=C(NCCN1CCOCC1)c1ccc(NC(=O)c2ccc(Br)o2)cc1,x,x,-13,3,x
O=C(C1CCC(CNS(=O)(=O)c2cccc3cccnc23)CC1)N1CCCC1 (configuration not stated),260,-3,0,0,-8
O=C(Oc1cc2oc(=O)cc(-c3ccccc3)c2cc1Cl)C1CCCCC1,-9,77*,24,-2,-2
CCCCn1c(=O)c(CCC(=O)OCC(=O)NCc2ccc(OC)c(OC)c2)nc2ccccc21,x,77*,-1,-4,-11
CC(=O)Nc1cccc(NC(=O)C2CCCN2C(=O)Nc2ccc(Cl)cc2)c1 (configuration not stated),-20,114*,-6,-3,-4
Cc1ccc2cc(CCNC(=O)c3cccc([N+](=O)[O-])c3)c(=O)[nH]c2c1,-7,12,11,7,0
Cc1ccc(/C=C2/SC(=S)N(c3ccc(S(=O)(=O)Nc4nccs4)cc3)C2=O)cc1,4,-9,10,62*,-3
